# Test results: ChEMBL document CHEMBL1961873, “Compounds: GSK PKIS; Assays: Nanosyn kinase panel” (2012)
# Values joined by “and” are separate entries in the source; they are usually repeats but may differ in a detail not shown here. Equal entries are not always repeated.
# Biological target: Serine/threonine-protein kinase PAK 1 (Homo sapiens) (UniProt Q13153)
# Settings: at 0.1 µM
# 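Note: values are mean PAK1 inhibition from the GSK PKIS kinase inhibitor set screen.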
# Chain of Serine/threonine-protein kinase PAK 1 (Homo sapiens) (Q13153 whole entry): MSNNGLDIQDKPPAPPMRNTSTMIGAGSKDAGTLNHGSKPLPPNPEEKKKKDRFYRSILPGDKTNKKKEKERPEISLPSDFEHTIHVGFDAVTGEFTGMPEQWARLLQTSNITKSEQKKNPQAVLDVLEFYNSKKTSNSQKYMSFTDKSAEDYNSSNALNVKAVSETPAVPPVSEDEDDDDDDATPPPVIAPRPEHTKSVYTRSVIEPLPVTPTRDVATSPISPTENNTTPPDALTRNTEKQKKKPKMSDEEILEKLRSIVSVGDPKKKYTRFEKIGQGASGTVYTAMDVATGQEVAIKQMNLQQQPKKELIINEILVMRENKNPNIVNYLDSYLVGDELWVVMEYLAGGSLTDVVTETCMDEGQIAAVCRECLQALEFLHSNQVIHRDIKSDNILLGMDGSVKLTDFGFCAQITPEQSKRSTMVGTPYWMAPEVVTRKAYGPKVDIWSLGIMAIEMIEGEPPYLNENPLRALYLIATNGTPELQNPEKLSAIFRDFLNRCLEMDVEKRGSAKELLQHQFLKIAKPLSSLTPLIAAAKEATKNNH
row,SMILES,inhibition
1,NS(=O)(=O)c1ccc(N/N=C2\C(=O)Nc3ccc(C(=O)NCc4ccncc4)cc32)cc1,4.25%
2,CCCNc1cccc(-n2ncc3c(N/N=C/c4ccncc4)ncnc32)c1,-0.99%
3,c1cnn2ncc(-c3ccnc(NCCCN4CCOCC4)n3)c2c1,6.37%
4,O=C(Nc1n[nH]c2nnc(-c3cccnc3)cc12)C1CC1,-0.56%
5,COC(=O)Nc1nc2cc(Oc3ccc(NC(=O)Nc4ccccc4)cc3)ccc2[nH]1,0.78%
6,Fc1ccc(Nc2nccc(-c3c(-c4ccc(C(F)(F)F)cc4)nn4ncccc34)n2)cc1F,4.75%
7,CCS(=O)(=O)c1ccc(OC)c(Nc2ncc(-c3cccc(F)c3)o2)c1,9.43%
8,CN1CCC(C(=O)Nc2n[nH]c3nc(-c4ccc(O)cc4)c(Br)cc23)CC1,7.92% and -0.37%
9,CC1=C(C(=O)Nc2ccc3[nH]nc(C)c3c2)C(c2ccc(C(F)(F)F)cc2)CC(=O)N1 (configuration not stated),4.1%
10,COc1cccc(-n2ncc3c(N/N=C/c4ccc(C(=O)NCCN(C)C)cc4)ncnc32)c1,7.17%
11,N#Cc1ccc2c(-c3ccnc(NC4CC4)n3)c(-c3ccc(F)cc3)nn2c1,-1.35%
12,COc1ccc(Nc2ncc(-c3ccccc3)o2)cc1OC,0.24%
13,Nc1nccc(-c2c(-c3ccc(F)cc3)ncn2C2CCNCC2)n1,-3.53% and -3.93%
14,Cc1cc(O)cc(C)c1/C=C/c1cncc(C(N)=O)c1,1.07%
15,N#Cc1cccc(Nc2ncc(-c3ccccc3)o2)c1,-2.44%
16,CC1=C(C(=O)Nc2ccc3[nH]ncc3c2)C(c2ccc(F)cc2)N=C(c2ccc(C(F)(F)F)nc2)N1 (configuration not stated),2.26%
17,COc1cc2c(cc1Nc1nc(Nc3cccc(F)c3C(N)=O)c3cc[nH]c3n1)N(C(=O)CN1CCN(C(C)C)CC1)CC2,5.25%
